Measured values as given in PubChem BioAssay (NCATS).
Results filed as inconclusive are left out. Active and inactive are the calls of the source. Unless noted, calls come from the whole dose curve; as a rule, active = well fitted curve in the direction sought with a large enough effect; inconclusive = small, poorly fitted or top-dose-only effect, or another doubt; inactive = no such curve, though single readings can be large; an effect the other way counts as inactive or inconclusive.

Legend:
[1] = target: Ubiquitin carboxyl-terminal hydrolase 1 (Homo sapiens) (UniProt O94782); experiment: Inhibitors of USP1/UAF1: Pilot qHTS (AID 504865);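 note: rhodamine fluorescence freed from ubiquitin-rhodamine substrate followed over time; top concentration of the series differs between compounds; % is set by controls: 0 for no effect and ±100 for the full control effect; nearly all actives have a fitted effect of over 35% in size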
Procedure, shortened: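 In 50mM HEPES pH 7.8 containing 0.5mM EDTA, 1mM TCEP, 0.1 mg/ml BSA and 0.01% Tween-20, 1nM USP1/UAF1 is exposed to compound for 15 min, then Ub-Rho (150nM final) is added and fluorescence is read over time.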

[2] = target: Lysosomal acid glucosylceramidase (Homo sapiens) (UniProt P04062); experiment: Glucocerebrosidase-p2 (AID 348; in the data active = potency below about 10 µM; note: potency is the fitted concentration of half-maximal effect); details: purified GBA, blue fluorogenic substrate, 40 min
Procedure, shortened: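 Normal human glucocerebrosidase (0.2 nM) with blue fluorogenic substrate (80 uM final) in citrate/phosphate pH 5.9 with 10mM sodium taurocholate, 0.01% tween-20; 40 min RT, NaOH/glycine stop; fluorescence Ex 365/Em 440; AC50 from a titration from 0.6 nM upwards.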

[3] = AP1 Signaling Pathway (AID 357; active = well fitted curve in either direction with a large enough effect, not every such curve was filed as active; note: % is set by controls: 0 for no effect and ±100 for the full control effect); details: ME-180 AP-1-bla reporter, EGF-induced, beta-lactamase ratio, 5 h; at 7.69 µM (top of the series) unless noted
Procedure, shortened: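 AP-1-bla ME-180 cells with beta-lactamase reporter under AP-1 response element, stimulated with EC50 EGF; compounds titrated, 5 hours at 37 degrees Celsius. CCF4 read at 460/530 nm ratio; positive and negative modulators judged by AC50.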

[4] = target: Cytochrome P450 1A2 (Homo sapiens) (UniProt P05177); experiment: p450-cyp1a2 (AID 410; calls by dose curve; note: potency is the fitted concentration of half-maximal effect;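 for activity change, negative = inhibition: -100% = full effect of reference inhibitor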)
Procedure, shortened: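 20nM CYP1A2, 100uM Luciferin-ME (=Km), 100mM KPO4; cpd 10 min RT; +NADPH regen, 60 min RT; stop/detect 20 min; luminescence. Normalized to furafylline 57 uM = full inhibition.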

[5] = NFAT Signaling Pathway (AID 444; active = well fitted curve in either direction with a large enough effect, not every such curve was filed as active;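 note: carbachol stimulus at about its EC50 of 1 µM final; % is set by controls: 0 for no effect and ±100 for the full control effect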); details: Jurkat NFAT-bla M1, carbachol, beta-lactamase ratio, 5 h; at 7.69 µM (top of the series) unless noted
Procedure, shortened: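 Read-out: CCF4 FRET ratio (460 nm/530 nm) after 1 h RT dye loading, used for %activity and AC50 from titration series. Cells: Jurkat NFAT-β-lactamase/M1 line, treated with compound plus 1 uM carbachol for 5 h, 37 °C.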

[6] = Stat Signaling Pathway (AID 446; active = well fitted curve in either direction with a large enough effect, not every such curve was filed as active;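 note: ME-180 cervical cancer cells given 40 pM IL-6 alongside compound; SIE-controlled beta-lactamase reporter measured as 460/530 nm FRET emission ratio; % is set by controls: 0 for no effect and ±100 for the full control effect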)
Procedure, shortened: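 Emission at 460 and 530 nm (excitation 405 nm) reports SIE-controlled beta-lactamase in ME-180 cells. Cells received compound with 40 pM IL-6 for 5 hrs at 37 C; data scaled between 300 pM IL-6 and 125 nM JAK-inhibitor controls.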

[7] = target: Glucocorticoid receptor (Homo sapiens) (UniProt P04150); experiment: GR-GFP Redistribution (AID 450;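 active = compounds whose dose series gives a full or clear partial fitted curve of increased nuclear translocation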; note: potency is the fitted concentration of half-maximal effect); details: U2OS GR-GFP nuclear translocation, laser cytometry, 2 h
[8] = target: Glucocorticoid receptor (Homo sapiens) (UniProt P04150); experiment: GR-EFC Redistribution (AID 451; calls by dose curve; note: potency is the fitted concentration of half-maximal effect); details: CHO-K1 GR-EFC translocation, beta-gal luminescence, 2 h
Procedure, shortened: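 Translocation of GR-ED fusion to nuclear EA restores b-gal, read by luminescence after 1 h room-temperature detection. Engineered CHO-K1 biosensor cells, 1,000/well, exposed 2 h at 37 C to titrations up to 46 uM final.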

[9] = target: Mitogen-activated protein kinase 10 (Mus musculus) (UniProt Q61831); experiment: JNK3 AlphaScreen Assay (AID 530; active = well fitted curve in either direction with a large enough effect, not every such curve was filed as active;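 note: kinase came from lysate of stimulated human HepG2 cells; signal reports phosphorylation of biotinylated GST-cJun 1-79 at Ser73 with 10 µM ATP; % is set by controls: 0 for no effect and ±100 for the full control effect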)
Procedure, shortened: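 Kinase buffer: 20 mM Tris-HCl pH 7.6, 10 mM MgCl2, 1 mM DTT, 0.1 mM Na3VO4, 0.01% Tween-20; ATP 10 uM. Substrate biotin-GST-cJun(1-79), enzyme from activated HepG2 lysates. Detection by Ser73 phospho-antibody AlphaScreen.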

[10] = target: 3',5'-cyclic-AMP phosphodiesterase 4B (Homo sapiens) (UniProt Q07343); experiment: qHTS Assay for Inhibitors of PDE-IV (AID 607; active = well fitted activation curve with a large enough effect in the main read-out, with a control signal flat, not every such curve was filed as active; note: % of control where 0% means no effect)
Procedure, shortened: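 The readout is membrane depolarisation from a cAMP-sensing CNG channel, detected with a potential dye at ex 535/em 590. Cells were HEK293-derived (endogenous PDE-IV) at 1000 cells/well, titrated up to 22.9 uM final.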

[11] = target: Cytochrome P450 3A4 (Homo sapiens) (UniProt P08684); experiment: qHTS Assay for Inhibitors and Substrates of Cytochrome P450 3A4 (AID 884); note: potency is the fitted concentration of half-maximal effect; nearly all actives have a fitted effect of over 50% in size
Procedure, shortened: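 Luminescent readout of luciferin produced by CYP3A4 (20 nM) dealkylation of Luciferin-PPXE, 25 uM (its KM). NADPH-driven reaction ran 60 min at RT after 10 min compound preincubation; data scaled to 57 uM ketoconazole as 100% inhibition.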

[12] = target: Cytochrome P450 3A4 (Homo sapiens) (UniProt P08684); experiment: qHTS Assay for Activators of Cytochrome P450 3A4 (AID 885); note: nearly all actives have a fitted effect of over 65% in size
Procedure, shortened: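 Activators are scored by enhanced luminescence from CYP3A4 conversion of luciferin-PPXE (25uM, equal to KM) to luciferin, after 60 min at RT with an NADPH-regenerating system.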

[13] = target: Dual specificity protein kinase CLK4 (Homo sapiens) (UniProt Q9HAZ1); experiment: qHTS Assay for Inhibitors of CDC-like Kinase 4 (Kinase-Glo Assay) (AID 1770); note: nearly all actives have a fitted effect of over 65% in size; note: potency is the fitted concentration of half-maximal effect
Procedure, shortened: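 Substrate mix (RS peptide 100 uM, ATP 1 uM) dispensed, compound pinned in, then Clk4 added to 25 nM final. Incubated 4.5 h at RT; Kinase-Glo reagent added, luminescence read after 5 min.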

[14] = target: Dual specificity protein kinase CLK4 (Homo sapiens) (UniProt Q9HAZ1); experiment: qHTS Assay for Inhibitors of CDC-like Kinase 4 (ADP-Glo Assay) (AID 1771); note: nearly all actives have a fitted effect of over 70% in size; note: potency is the fitted concentration of half-maximal effect
Procedure, shortened: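 25 nM Clk4, 100 uM RS peptide, 1 uM ATP (final); 2 mM MgCl2, 0.5 mM EGTA, 2.5 mM DTT, 0.01% Triton X-100; 1 hr RT. ADP-Glo readout: ATP depletion 45 min, conversion/luciferase 30 min, luminescence.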

[15] = target: Dual specificity protein kinase CLK4 (Homo sapiens) (UniProt Q9HAZ1); experiment: qHTS Assay for Inhibitors of CDC-like Kinase 4 (ADP-FP Assay) (AID 1795); note: nearly all actives have a fitted effect of over 60% in size; note: potency is the fitted concentration of half-maximal effect
Procedure, shortened: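 Clk4 6.25 nM; RS peptide 100 uM; ATP 1 uM; 25 mM Tris pH 7.5, 10 mM MgCl2; 1 h reaction. ADP detected via antibody/orange tracer FP displacement; TG003 positive control.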

[16] = target: Cytochrome P450 2C9 (Homo sapiens) (UniProt P11712); experiment: qHTS Assay for Inhibitors and Substrates of Cytochrome P450 2C9 (AID 883); note: potency is the fitted concentration of half-maximal effect; nearly all actives have a fitted effect of over 60% in size
Procedure, shortened: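 Turnover of Luciferin-H (100uM, KM) by 10nM human CYP2C9 was measured over 60 min at 37C with NADPH regeneration; inhibitors and some substrates reduce luminescence. Data normalized to sulphaphenazole 57uM.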

[17] = target: Cytochrome P450 2D6 (Homo sapiens) (UniProt P10635); experiment: qHTS Assay for Inhibitors and Substrates of Cytochrome P450 2D6 (AID 891); note: potency is the fitted concentration of half-maximal effect; nearly all actives have a fitted effect of over 60% in size
Procedure, shortened: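 Luminescent read-out of luciferin formed by 5 nM human CYP2D6 demethylating 30 uM Luciferin-ME EGE (Km level) over 60 min at room temperature after NADPH regeneration addition. Data normalized to full inhibition by 1.43 uM quinidine.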

[18] = target: Cytochrome P450 2C19 (Homo sapiens) (UniProt P33261); experiment: qHTS Assay for Inhibitors and Substrates of Cytochrome P450 2C19 (AID 899); note: potency is the fitted concentration of half-maximal effect; nearly all actives have a fitted effect of over 60% in size
Procedure, shortened: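 Reactions contain 5nM enzyme, 10uM Luciferin-H EGE (KM) and 50mM KPO4; compound preincubates 10 min at 37C, NADPH regeneration starts turnover for 60 min. Luminescence after detection reagent gives activity.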

[19] = qHTS Assay for Identification of Small Molecule Agonists for Hypoxia Response Element Signaling Pathway (AID 914; active = well fitted activation curve with a large enough effect in the signal ratio, with a control signal flat, not every such curve was filed as active; the % refers to the signal ratio; note: potency is the fitted concentration of half-maximal effect); details: ME-180 (cervical carcinoma) HRE-bla reporter, beta-lactamase ratio, CoCl2, 17 h; activation: active compounds read high
Procedure, shortened: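 HRE-bla ME-180 assay for agonist-like enhancement of an EC50 CoCl2 stimulus: 17 h at 37 degrees Celsius, CCF4 for 2.5 h, ratiometric 460/530 nm signal converted to %Activity and fitted to AC50.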

[20] = NCATS anti-infectives library activity on the primary C. elegans qHTS viability assay (AID 1745855; calls by dose curve; note: potency is the fitted concentration of half-maximal effect)
Procedure, shortened: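 Titration-based screen in worms: eggs hatched overnight in M9, L1 larvae fed TOP10 capsules in S medium with compound, incubated 21 °C for 7 days; fluorescent objects gated by size and intensity at days 0, 3 and 7.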

Chain of 3',5'-cyclic-AMP phosphodiesterase 4B (Homo sapiens) (Q07343 whole entry, looked up): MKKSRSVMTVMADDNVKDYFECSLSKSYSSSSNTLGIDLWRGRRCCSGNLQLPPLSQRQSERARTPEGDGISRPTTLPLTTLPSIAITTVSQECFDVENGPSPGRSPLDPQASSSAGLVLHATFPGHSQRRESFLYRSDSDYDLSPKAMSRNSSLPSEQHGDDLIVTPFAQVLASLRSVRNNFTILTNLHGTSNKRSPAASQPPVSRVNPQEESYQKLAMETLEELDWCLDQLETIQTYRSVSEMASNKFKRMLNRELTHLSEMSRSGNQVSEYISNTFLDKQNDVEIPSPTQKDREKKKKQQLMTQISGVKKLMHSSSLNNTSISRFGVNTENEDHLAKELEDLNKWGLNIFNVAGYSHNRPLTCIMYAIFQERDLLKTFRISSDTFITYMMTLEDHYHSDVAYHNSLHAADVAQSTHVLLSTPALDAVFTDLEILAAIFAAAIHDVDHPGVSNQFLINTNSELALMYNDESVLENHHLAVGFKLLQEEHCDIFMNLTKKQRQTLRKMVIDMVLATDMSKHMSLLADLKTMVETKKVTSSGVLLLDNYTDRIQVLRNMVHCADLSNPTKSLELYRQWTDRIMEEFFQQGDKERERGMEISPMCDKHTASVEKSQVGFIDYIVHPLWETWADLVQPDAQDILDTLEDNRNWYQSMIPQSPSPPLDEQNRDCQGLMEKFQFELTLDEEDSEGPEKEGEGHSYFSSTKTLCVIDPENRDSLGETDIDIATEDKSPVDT
Chain of Glucocorticoid receptor (Homo sapiens) (P04150 whole entry, looked up, the tested form may be a part): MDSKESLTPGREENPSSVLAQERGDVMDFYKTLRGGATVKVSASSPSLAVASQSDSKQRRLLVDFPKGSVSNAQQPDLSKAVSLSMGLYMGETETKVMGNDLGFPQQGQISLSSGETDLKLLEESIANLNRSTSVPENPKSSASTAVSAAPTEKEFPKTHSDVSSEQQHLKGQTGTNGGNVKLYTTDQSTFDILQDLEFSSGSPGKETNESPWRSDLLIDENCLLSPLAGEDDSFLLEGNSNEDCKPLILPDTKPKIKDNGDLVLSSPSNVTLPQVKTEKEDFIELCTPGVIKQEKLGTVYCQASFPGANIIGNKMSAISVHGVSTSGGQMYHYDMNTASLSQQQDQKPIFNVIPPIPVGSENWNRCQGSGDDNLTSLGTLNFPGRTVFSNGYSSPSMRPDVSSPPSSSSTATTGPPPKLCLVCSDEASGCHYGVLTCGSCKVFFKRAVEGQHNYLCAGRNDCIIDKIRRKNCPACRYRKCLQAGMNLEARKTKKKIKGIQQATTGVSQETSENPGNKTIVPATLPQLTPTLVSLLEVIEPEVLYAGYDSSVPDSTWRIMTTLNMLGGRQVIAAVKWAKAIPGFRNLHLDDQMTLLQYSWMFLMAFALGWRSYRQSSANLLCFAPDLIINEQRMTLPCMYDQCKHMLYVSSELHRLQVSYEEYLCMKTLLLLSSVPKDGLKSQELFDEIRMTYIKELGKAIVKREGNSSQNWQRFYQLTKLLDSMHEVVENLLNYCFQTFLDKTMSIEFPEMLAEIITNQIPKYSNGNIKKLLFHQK
Chain of Ubiquitin carboxyl-terminal hydrolase 1 (Homo sapiens) (O94782 whole entry, looked up): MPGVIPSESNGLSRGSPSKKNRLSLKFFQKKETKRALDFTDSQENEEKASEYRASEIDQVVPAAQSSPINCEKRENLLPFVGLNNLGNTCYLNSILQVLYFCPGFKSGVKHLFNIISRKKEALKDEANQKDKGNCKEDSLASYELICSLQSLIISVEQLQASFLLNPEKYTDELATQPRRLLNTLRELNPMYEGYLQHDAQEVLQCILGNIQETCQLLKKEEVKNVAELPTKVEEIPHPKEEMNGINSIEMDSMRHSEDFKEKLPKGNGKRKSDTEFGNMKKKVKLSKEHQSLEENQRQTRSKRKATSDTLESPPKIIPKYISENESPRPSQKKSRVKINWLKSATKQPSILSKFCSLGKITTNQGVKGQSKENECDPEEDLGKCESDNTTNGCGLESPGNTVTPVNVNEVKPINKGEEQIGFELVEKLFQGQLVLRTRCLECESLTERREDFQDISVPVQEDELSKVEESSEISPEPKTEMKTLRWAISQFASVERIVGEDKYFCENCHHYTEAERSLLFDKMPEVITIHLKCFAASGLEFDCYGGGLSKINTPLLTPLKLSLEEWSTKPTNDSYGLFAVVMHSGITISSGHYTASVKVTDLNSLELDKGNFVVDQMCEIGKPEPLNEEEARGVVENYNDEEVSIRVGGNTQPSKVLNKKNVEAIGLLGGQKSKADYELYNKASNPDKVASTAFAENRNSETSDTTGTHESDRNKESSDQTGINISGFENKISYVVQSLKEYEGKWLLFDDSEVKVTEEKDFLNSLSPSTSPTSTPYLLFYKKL
Chain of Cytochrome P450 3A4 (Homo sapiens) (P08684 whole entry, looked up): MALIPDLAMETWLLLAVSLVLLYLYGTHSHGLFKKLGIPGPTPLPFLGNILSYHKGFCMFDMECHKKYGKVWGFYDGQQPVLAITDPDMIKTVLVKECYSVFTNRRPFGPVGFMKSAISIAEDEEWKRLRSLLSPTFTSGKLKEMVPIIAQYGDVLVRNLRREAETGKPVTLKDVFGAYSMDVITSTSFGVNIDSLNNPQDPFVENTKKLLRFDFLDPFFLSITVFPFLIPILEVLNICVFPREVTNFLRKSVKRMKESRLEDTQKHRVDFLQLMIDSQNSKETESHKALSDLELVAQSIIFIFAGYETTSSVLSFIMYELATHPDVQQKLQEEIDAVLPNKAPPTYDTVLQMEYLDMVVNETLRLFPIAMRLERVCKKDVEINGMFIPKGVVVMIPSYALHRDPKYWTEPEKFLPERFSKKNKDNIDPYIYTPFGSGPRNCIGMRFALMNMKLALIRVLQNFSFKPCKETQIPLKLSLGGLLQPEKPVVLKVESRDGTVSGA
Chain of Cytochrome P450 2D6 (Homo sapiens) (P10635 whole entry, looked up): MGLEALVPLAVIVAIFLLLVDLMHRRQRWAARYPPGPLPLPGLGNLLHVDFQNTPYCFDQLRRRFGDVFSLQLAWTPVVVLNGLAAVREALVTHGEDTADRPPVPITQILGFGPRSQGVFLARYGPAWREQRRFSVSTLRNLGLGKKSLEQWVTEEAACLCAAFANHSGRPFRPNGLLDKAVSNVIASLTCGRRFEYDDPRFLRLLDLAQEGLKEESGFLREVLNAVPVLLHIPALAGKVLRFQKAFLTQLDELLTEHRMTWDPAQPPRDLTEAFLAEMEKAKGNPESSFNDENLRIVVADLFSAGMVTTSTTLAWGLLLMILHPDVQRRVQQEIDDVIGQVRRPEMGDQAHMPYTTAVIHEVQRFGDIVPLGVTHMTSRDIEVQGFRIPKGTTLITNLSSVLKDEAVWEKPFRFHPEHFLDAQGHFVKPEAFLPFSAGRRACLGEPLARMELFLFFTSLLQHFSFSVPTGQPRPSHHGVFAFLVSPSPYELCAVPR
Chain of Dual specificity protein kinase CLK4 (Homo sapiens) (Q9HAZ1 whole entry, looked up): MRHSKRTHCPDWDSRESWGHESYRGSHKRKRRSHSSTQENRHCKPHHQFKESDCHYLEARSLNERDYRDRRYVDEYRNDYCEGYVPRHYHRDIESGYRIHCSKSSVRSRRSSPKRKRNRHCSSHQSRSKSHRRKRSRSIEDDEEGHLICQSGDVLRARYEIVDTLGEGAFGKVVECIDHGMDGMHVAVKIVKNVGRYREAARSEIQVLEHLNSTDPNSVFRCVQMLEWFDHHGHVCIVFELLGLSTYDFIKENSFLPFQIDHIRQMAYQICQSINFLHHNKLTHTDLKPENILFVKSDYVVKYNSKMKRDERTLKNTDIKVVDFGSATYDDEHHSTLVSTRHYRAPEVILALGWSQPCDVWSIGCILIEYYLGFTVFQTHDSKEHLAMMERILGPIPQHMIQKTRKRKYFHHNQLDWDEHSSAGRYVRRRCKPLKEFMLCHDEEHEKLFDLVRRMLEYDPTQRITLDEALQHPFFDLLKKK
Chain of Cytochrome P450 1A2 (Homo sapiens) (P05177 whole entry, looked up): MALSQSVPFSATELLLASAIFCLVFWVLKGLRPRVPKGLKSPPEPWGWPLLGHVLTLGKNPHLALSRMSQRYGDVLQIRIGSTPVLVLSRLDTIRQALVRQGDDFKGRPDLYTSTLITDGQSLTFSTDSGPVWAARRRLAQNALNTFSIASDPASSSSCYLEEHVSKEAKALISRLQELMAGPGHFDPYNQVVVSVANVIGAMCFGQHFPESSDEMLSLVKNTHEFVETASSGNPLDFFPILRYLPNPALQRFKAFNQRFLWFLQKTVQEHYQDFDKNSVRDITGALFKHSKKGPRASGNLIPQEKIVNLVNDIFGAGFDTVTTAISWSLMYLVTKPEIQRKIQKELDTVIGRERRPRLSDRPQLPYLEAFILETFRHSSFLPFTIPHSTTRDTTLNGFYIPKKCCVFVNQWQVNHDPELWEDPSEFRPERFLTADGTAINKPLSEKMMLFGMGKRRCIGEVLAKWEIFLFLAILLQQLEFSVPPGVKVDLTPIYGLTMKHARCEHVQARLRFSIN
Chain of Lysosomal acid glucosylceramidase (Homo sapiens) (P04062 whole entry, looked up): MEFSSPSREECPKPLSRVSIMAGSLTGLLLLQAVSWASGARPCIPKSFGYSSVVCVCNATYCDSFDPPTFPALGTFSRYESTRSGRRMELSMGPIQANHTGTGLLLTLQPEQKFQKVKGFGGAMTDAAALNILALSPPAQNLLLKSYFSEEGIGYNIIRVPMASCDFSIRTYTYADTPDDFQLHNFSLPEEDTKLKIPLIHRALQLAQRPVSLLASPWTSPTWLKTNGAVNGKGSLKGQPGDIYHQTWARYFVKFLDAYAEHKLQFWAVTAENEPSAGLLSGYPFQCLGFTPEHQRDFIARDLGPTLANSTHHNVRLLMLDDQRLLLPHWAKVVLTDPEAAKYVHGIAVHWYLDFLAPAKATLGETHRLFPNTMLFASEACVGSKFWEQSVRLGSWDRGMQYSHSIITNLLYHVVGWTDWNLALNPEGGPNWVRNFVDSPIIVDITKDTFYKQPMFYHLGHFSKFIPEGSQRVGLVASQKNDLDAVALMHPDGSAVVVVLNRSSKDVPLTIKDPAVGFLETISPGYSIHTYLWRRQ

CC(C)CN(C[C@@H](OP(=O)(O)O)[C@H](Cc1ccccc1)NC(=O)O[C@@H]1CCOC1)S(=O)(=O)c1ccc(N)cc1
inactive: Potency [1]

COCCn1c(=O)c(CCc2ccccc2)nc2cncnc21
inactive: Potency [2] > 11.4 µM | activity change, negative = inhibition [3] -15.8% | activity change, negative = inhibition [5] 9.83% | outcome [6] | Potency [7] > 9.22 µM | Potency [8] > 46 µM | Potency [9] | Potency [10] | outcome [12] | Potency [13] | Potency [14] | Potency [15] | Potency [1]
active: Potency [4] 10 µM | Potency [11] 7.94 µM

O=c1ccc2cc3ccoc3cc2o1
active: Potency [4] 0.0316 µM | Potency [16] 7.94 µM | Potency [11] 31.6 µM | Potency [17] 2 µM | Potency [18] 3.98 µM
inactive: Potency [7] > 46 µM | Potency [8] > 46 µM | Potency [9] | outcome [12]

COCCn1c(=O)c(-c2ccc(F)cc2)nc2cnc(Nc3cccc(OC)c3)nc21
active: Potency [4] 3.16 µM
inactive: Potency [2] > 11.4 µM | activity change, negative = inhibition [3] -8.42% | activity change, negative = inhibition [5] -5.01% | outcome [6] | Potency [8] > 46 µM | Potency [9] | Potency [10] | Potency [13] | Potency [14] | Potency [15] | Potency [1]

COCCn1c(=O)c(-c2cc(F)cc(F)c2)nc2cnc(N3CCN(C)CC3)nc21
active: Potency [4] 15.8 µM | Potency [19] 3.16 µM
inactive: Potency [2] > 11.4 µM | activity change, negative = inhibition [3] 19.3% | Potency [7] > 9.22 µM | Potency [8] > 46 µM | Potency [9] | Potency [10] | Potency [13] | Potency [14] | Potency [15] | Potency [1]

CN(C)c1ncc2nc(CCc3ccccc3)c(=O)n(CCC#N)c2n1
inactive: Potency [2] > 11.4 µM | activity change, negative = inhibition [3] -11% | activity change, negative = inhibition [5] -3.25% | outcome [6] | Potency [7] > 9.22 µM | Potency [8] > 46 µM | outcome [12] | Potency [13] | Potency [14] | Potency [15] | Potency [1]
active: Potency [4] 2 µM | Potency [17] 2.51 µM

c1cncc(CNc2nc(-c3cccnc3)nc3ccccc23)c1
inactive: Potency [2] > 11.4 µM | activity change, negative = inhibition [3] -12.9% | activity change, negative = inhibition [5] -15.2% | outcome [6] | Potency [7] > 46 µM | Potency [8] > 46 µM | Potency [9] | Potency [1]
active: Potency [4] 0.316 µM | Potency [13] 7.08 µM | Potency [14] 12.6 µM | Potency [15] 11.2 µM

Cc1nc2cnc(OCc3ccccc3)nc2n(CCc2ccccc2)c1=O
inactive: Potency [2] > 11.4 µM | activity change, negative = inhibition [3] 2.1% | activity change, negative = inhibition [5] -10.4% | outcome [6] | Potency [7] > 9.22 µM | Potency [8] > 46 µM | outcome [12] | Potency [13] | Potency [14] | Potency [15] | Potency [1]

O=c1c(CCc2ccccc2)nc2cnc(Oc3ccccc3)nc2n1C1CC1
inactive: Potency [2] > 11.4 µM | activity change, negative = inhibition [3] -15.6% | activity change, negative = inhibition [5] -5.31% | outcome [6] | Potency [7] > 9.22 µM | Potency [8] > 46 µM | outcome [12] | Potency [13] | Potency [14] | Potency [15] | Potency [1]
active: Potency [4] 7.94 µM

CC(C)C[C@H](NC(=O)CNC(=O)c1cc(Cl)ccc1Cl)B1OC(=O)C(CC(=O)O)(CC(=O)O)O1
active: Potency [20] 1.63 µM

c1ccc(CNc2nc(-c3cccnc3)nc3ccccc23)cc1
inactive: Potency [2] > 11.4 µM | activity change, negative = inhibition [3] -20.2% | activity change, negative = inhibition [5] -17.2% | outcome [6] | Potency [7] > 46 µM | Potency [8] > 46 µM | Potency [9]
active: Potency [4] 0.398 µM | Potency [17] 15.8 µM | Potency [18] 15.8 µM | Potency [13] 7.08 µM | Potency [14] 11.2 µM | Potency [15] 5.01 µM

COCCn1c(=O)c(-c2cccs2)nc2cnc(Oc3ccccc3)nc21
inactive: Potency [2] > 11.4 µM | activity change, negative = inhibition [3] 16.7% | Potency [7] > 9.22 µM | Potency [8] > 46 µM | Potency [10] | outcome [12] | Potency [13] | Potency [14] | Potency [15] | Potency [1]
active: Potency [4] 2 µM | Potency [16] 3.98 µM | Potency [19] 3.16 µM

COc1ccc(Oc2ncc3nc(-c4cccc(C#N)c4)c(=O)n(Cc4cccc(OC)c4)c3n2)cc1
inactive: Potency [2] > 11.4 µM | activity change, negative = inhibition [3] 7.45% | Potency [4] | activity change, negative = inhibition [5] -6.12% | outcome [6] | Potency [7] > 9.22 µM | Potency [8] > 46 µM | Potency [9] | outcome [12] | Potency [13] | Potency [14] | Potency [15] | Potency [1]
active: Potency [11] 2 µM
